Source: PubChem (several laboratories)
This is a sample that favours compounds with a hit; in the whole collection about 2.3% have one here.
UBC13 polyUb: blocks human UBC13 polyubiquitin chain formation; hit rate 0.47% among 330,000; TR-FRET; inhibition, % at 20 µM; AID 485273; P61088; in the data active = inhibition above about 45%, passing the limit was not always enough; inconclusive = no clear call, values can overlap the other calls
Target sequence (P61088 whole entry, looked up): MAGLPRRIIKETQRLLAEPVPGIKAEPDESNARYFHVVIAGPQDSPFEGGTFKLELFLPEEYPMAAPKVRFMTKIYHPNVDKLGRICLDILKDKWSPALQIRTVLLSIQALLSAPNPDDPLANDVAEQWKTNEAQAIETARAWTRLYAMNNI
MEKK2 WT-MEK5: raises or lowers MEK5 binding to wildtype human MEKK2 PB1 domain; Q9Y2U5; hit rate 1.1% among 290,000; bead flow cytometry, Alexa488-MEK5 binding to MEKK2 WT; actives lie on both sides; AID 1531; binding response (% of control), % at 10 µM; in the data active = binding response below about 67% or above about 130%; inconclusive = no clear call, values can overlap the other calls; inactive = in between
MEKK3 PB1 HTS: MEKK3-MEK5 PB1 interaction, increase or decrease; bead-based flow cytometry, Alexa488-MEK5 binding to MEKK3; actives lie on both sides; 0 = blocked by unlabeled MEK5, 100 = vehicle; binding response (% of control), % at 10 µM; hit rate 1.4% among 290,000; AID 1529;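 active = binding response more than 3 SD above or below the average of its plate-row segment, actives on both sides; inconclusive = wells at one plate position flagged as instrument error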;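 also: Alexa488 bead fluorescence after subtracting the streptavidin-only scavenger bead signal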
MEKK2 mut-MEK5: signal of MEK5 binding to mutant human MEKK2 PB1 domain; hit rate 0.35% among 290,000; percent response, % at 10 µM; bead flow cytometry, Alexa488-MEK5 binding to MEKK2 mutant; in the data active = percent response above about 24%, passing the limit was not always enough
Casp3 counter: caspase-3 inhibition (UBC13 counter-screen). AID 488856. inhibition, % at 20 µM. hit rate 4% among 1,400. Recombinant caspase-3, Caspase-Glo 3/7 luminescence, 60 min. shares compounds with UBC13 polyUb;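 active = mean inhibition across replicates above about 26%, limit read from the data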;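 also: plate controls were DMSO with caspase-3 for no effect and DMSO wells lacking enzyme for full effect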
UBC13 confirm: human UBC13 polyubiquitin inhibition, confirmed | shares compounds with UBC13 polyUb | UBC13 polyubiquitination, TR-FRET, biochemical | inhibition, % at 10 µM | hit rate 68% among 1,400; in the data active = inhibition above about 45%; inconclusive = no clear call, values can overlap the other calls
* hit, by the source's call; ? = inconclusive; · = not tested or not shown.

SMILES	UBC13 polyUb	MEKK2 WT-MEK5	MEKK3 PB1 HTS	MEKK2 mut-MEK5	Casp3 counter	UBC13 confirm
OC(COc1ccc(OCC(O)CN2CCCCC2)cc1)CN1CCCCC1 (centres undefined)	-2	97	97	-3	·	·
N#C/C(=C\c1ccc([N+](=O)[O-])o1)c1nc2ccccc2[nH]1	-83	87	103	-2	·	·
CC(C)OC(=O)Cn1nc(C(c2ccccc2)c2ccccc2)oc1=O	-3	104	102	3	·	·
O=C1/C(=C/C=C/c2ccco2)SC(=S)N1NS(=O)(=O)c1ccccc1	51*	95	100	1	3	2
CCOc1ccc(N(CC(=O)Nc2ccc(C)c(Cl)c2)S(C)(=O)=O)cc1	0	110	105	6	·	·
Cc1ccc(-n2c(N)c(S(=O)(=O)c3ccccc3)c3nc4ccccc4nc32)cc1	0	95	101	-5	·	·
COc1ccc(C(CNC(=O)c2ccc(-c3nc4ccccc4s3)o2)N2CCCC2)cc1 (centres undefined)	61*	·	·	·	8	53*
CC(=O)Nc1cc(NC(C)=O)cc(-c2nc3ccccc3[nH]2)c1	-4	85	95	-11	·	·
CS(=O)(=O)c1sc2nc(-c3cccs3)cc(-c3ccccc3)c2c1N	-31	93	100	-4	·	·
Cc1cc(-c2nnc(SCC(=O)Nc3nc(-c4ccc(Cl)cc4)cs3)o2)no1	49*	96	97	-7	1	-11
COc1ccc(C(CNC(=O)c2cc3c(s2)CCC(C)C3)N2CCCC2)cc1 (centres undefined)	59*	·	·	·	-3	42
O=C(NCCCN1CCOCC1)c1ccc(Cl)cc1[N+](=O)[O-]	-3	107	108	-6	·	·
COc1ccc(Cl)cc1NC(=O)c1cc(C)no1	1	102	102	1	·	·
CCSc1ccc2c(c1)N(CCCN1CCN(C)CC1)c1ccccc1S2	75*	·	·	·	-2	64*
CCC(=O)NC(C)c1cc(Cl)c2ccccc2c1O (centres undefined)	51*	·	·	·	0	34
CN1CCN(S(=O)(=O)c2ccc(N(C)Cc3cccc(F)c3)nc2)CC1	7	·	·	·	·	·
N#Cc1c(SCc2ccccc2)nc(N2CCOCC2)c2c1CCCC2	10	90	102	-8	·	·
Cc1nc(Nc2ccccc2)sc1C(=O)c1ccccc1	2	100	97	-5	·	·
O=C(CCCCCn1c(=O)[nH]c2ccccc2c1=O)NCCCN1CCN(c2ccccc2F)CC1	63*	·	·	·	-1	53*
Cc1cccc(N(C(=O)c2snc(C(N)=O)c2N)C(C(=O)NC2CCCC2)c2ccc(C)o2)c1 (centres undefined)	55*	93	99	-1	1	39
N#C/C(=C/c1cn(-c2ccccc2)nc1-c1cccc(OCc2ccccc2)c1)C(=O)NCCCn1ccnc1	48*	126	90	2	-1	56*
CC1=C(C#N)C(Nc2ccc(C)cn2)(C(F)(F)F)C(=O)N1 (centres undefined)	6	105	106	4	·	·
CCOC(=O)c1c(C)[nH]c(C(=O)OCC(=O)Nc2sccc2C(N)=O)c1C	1	·	·	·	·	·
O=C(Cn1ccc2ccccc2c1=O)NCCC(=O)N1CCN(c2cccc(Cl)c2)CC1	5	102	102	4	·	·
O=C1Cc2ccccc2Sc2ccc(O)cc21	51*	97	96	-3	-1	42
NC(=S)N=Nc1c(O)[nH]c2ccccc12	63*	91	86	-2	2	80*
CCSc1ccccc1C(=O)N1CCN(Cc2ccc3c(c2)OCO3)CC1	99*	95	98	3	-1	9
